Bioassay records: PubChem, National Center for Advancing Translational Sciences (NCATS)
PI5P4K alpha inh – blocks human PI5P4K alpha kinase activity; max response, %; AID 652105; 330,000 tested, 1.2% active; PI5P4Kalpha enzyme, ADP-Glo luminescence, 60 min; hits give low values; P48426; active means max response of -50% or lower; inconclusive means between -30% and -50%; inactive means -30% or higher; further: value at the top dose of about 77 µM; on the % scale 0 is the no-effect control and ±100 the full control effect
Target sequence (P48426 whole entry, looked up): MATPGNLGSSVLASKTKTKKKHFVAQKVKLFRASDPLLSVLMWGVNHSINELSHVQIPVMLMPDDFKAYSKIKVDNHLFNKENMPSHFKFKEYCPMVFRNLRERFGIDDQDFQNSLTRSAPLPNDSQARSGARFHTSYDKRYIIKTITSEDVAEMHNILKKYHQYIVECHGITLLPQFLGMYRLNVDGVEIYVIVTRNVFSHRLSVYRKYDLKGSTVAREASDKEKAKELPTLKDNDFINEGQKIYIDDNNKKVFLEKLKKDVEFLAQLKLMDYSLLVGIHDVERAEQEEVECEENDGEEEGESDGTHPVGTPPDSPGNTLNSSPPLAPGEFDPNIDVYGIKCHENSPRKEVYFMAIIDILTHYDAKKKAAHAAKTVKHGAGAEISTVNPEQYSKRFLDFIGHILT
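Luminescence from ADP-Glo served as readout of PI5P4Kalpha activity in a qHTS format. Reaction: enzyme, substrate, compound, ATP at 5 microM final, 60 min at RT.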
POLK inh – inhibitors of human DNA polymerase kappa; Q9UBT6; purified Pol kappa, fluorescent DNA synthesis assay, 10 min; Potency, µM (series often up to 107 µM), inactives show top-dose activity, negative = inhibition, most hits filed as inhibitors; 400,000 tested, 0.53% active; AID 588579; further: potency means the concentration at half of the fitted maximal effect; on the % scale 0 is the no-effect control and ±100 the full control effect
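First, compounds were pin-transferred onto 10 nM Pol kappa. After 15 min at room temperature, substrate was added to 50 nM final. Fluorescence was then measured kinetically at 0 and 10 min.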
12-LOX inh – blocks human arachidonate 12S-lipoxygenase | 580,000 tested, 1.1% active | P18054 | Potency, µM (series often up to 108 µM), inactives show at the top dose activity change, negative = inhibition, most hits filed as inhibitors | purified 12hLO, xylenol orange hydroperoxide absorbance | AID 1671190; further: potency means the concentration at half of the fitted maximal effect; on the % scale 0 is the no-effect control and ±100 the full control effect
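Purified human 12hLO (150 nM final) in 25 mM Hepes, 0.01% Triton X-100, pH 7.0 was preincubated 15 min at room temperature with compound. Then 40 uM arachidonic acid was added, 30 min. Hydroperoxide was read by Fe-XO absorbance ratio 573/405 nm.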
Pol iota inh – DNA polymerase iota (human) inhibition | Q9UNA4 | Pol iota fluorescent replication assay, 10 min | Potency, µM (highest dose often 115 µM), inactives show top-dose activity, negative = inhibition, most hits filed as inhibitors | 390,000 tested, 1% active | AID 588590; further: potency means the concentration at half of the fitted maximal effect
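Fluorescent replication assay read twice, at 0 min and 10 min after adding 50 nM (final) substrate. Enzyme (10 nM) and compounds were first incubated 15 min at room temperature; enzyme-free buffer wells were negative controls.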
POLH inh – DNA polymerase eta (human) inhibition. 390,000 tested, 1.2% active. recombinant Pol eta, fluorescent DNA replication assay. Potency, µM (highest dose often 114 µM), for inactives: top-dose activity change, negative = inhibition, usual class: inhibitors; further: potency means the concentration at half of the fitted maximal effect; on the % scale 0 is the no-effect control and ±100 the full control effect
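Pol eta (10 nM) was preincubated with compounds for 15 min at room temperature, after which fluorescent replication substrate (50 nM final) was added to start the reaction. Fluorescence was read kinetically at 0 and 10 min.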
Pol beta inh – inhibitors of human DNA polymerase beta | 340,000 tested, 1.3% active | Pol beta primer extension/strand displacement, fluorescence kinetic | Potency, µM (doses to about 114 µM), for the others: top-dose activity change, negative = inhibition, hits mostly inhibitors | P06746; further: potency means the concentration at half of the fitted maximal effect; on the % scale 0 is the no-effect control and ±100 the full control effect
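Curves were derived by four-parameter Hill fits of normalized qHTS data. The kinetic fluorescent primer-extension read was taken at 0 and 10 min after 50 nM substrate, following a 15 min room-temperature preincubation of 10 nM enzyme with compounds.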
Starred values were filed as active, the others as inactive; ? = inconclusive; . = no result shown; ! = not confirmed by another sample; [ ] = dose if it differs, or a comment. Hits are enriched below; roughly 2.9% of the tested compounds scored in any of these assays. Unless noted, the call rests on the fitted dose curve; in most records, active means well fitted inhibition curve with a large enough effect; inconclusive means small, poorly fitted or top-dose-only effect, or another doubt; inactive means no such curve, though single readings can be large or run the other way.

SMILES | PI5P4K alpha inh | POLK inh | 12-LOX inh | Pol iota inh | POLH inh | Pol beta inh
C/C(=N\NC(=O)c1ccn(C)n1)c1cccc(NC(=O)c2ccc(C)s2)c1 | -13.1 | 0.5% | -9.6% | 2.4% | -8.3% | 9.2%
Cn1cccc1-c1cc(C(=O)N/N=C/c2ccc(Cl)cc2)[nH]n1 | 0.8 | ? | ? | 9.6% | 1.5% | ?
CCc1nnc(NS(=O)(=O)c2ccc(NC(=S)NC(=O)c3ccccc3)cc2)s1 | -20.1 | -1.4% | 7.94µM* | 5.5% | -9.5% | 6.6%
COc1ccc(-c2cc(C(F)(F)F)n3nc(C(=O)NCC45CC6CC(CC(C6)C4)C5)cc3n2)cc1 | . | -20.4% | 16.3% | 89.1µM* | -5.3% | ?
COc1ccc(N=N/C(=C\O)C(=O)c2cccs2)cc1 | 0.0 | -17.7% | 35.5µM* | 36.7% | -16.0% | ?
O=C(NCC1(N2CCCCC2)CCCCC1)c1cccc(NC(=O)c2cccs2)c1 | . | . | -18.4% | . | . | .
C/C(=N\NC(=S)NCCc1ccccc1)c1ccc(C)cc1 | 9.4 | -6.1% | 39.8µM* | -0.7% | 4.2% | -9.2%
Cc1cc(=O)cc2oc3cc(N)c(-c4c(C)cc(O)cc4O)c(C)c3nc1-2 | . | 4.47µM* | . | . | . | .
Cc1ccc(NC(=O)C2CCN(c3cc(C(F)(F)F)ncn3)CC2)cc1F | . | . | -7.0% | . | . | .
CN=c1scc(-c2ccc(F)cc2)n1/N=C/c1ccc(O)c(O)c1 | -22.7 | -23.4% | 44.7µM* | ? | ? | 5.01µM*
COc1cc(-c2c(NC(=O)c3ccccc3)oc3ccc(Cl)cc3c2=O)cc(OC)c1OC | . | . | 0.9% | . | . | .
Cc1ccc(/C=C/C(=O)NCc2ccco2)o1 | . | . | -17.6% | . | . | 22.4µM*
S=C(Nc1ccccc1)Nc1nc2ccccc2n1CCOc1ccc(Br)cc1 | 0.8 | -13.3% | 28.2µM* | 14.7% | -17.5% | -4.5%
Fc1ccc(COc2cccc3cccnc23)cc1 | 3.4 | 3.8% | -1.0% | 81.5% | -6.9% | 15.5%
N[C@@H](Cc1cc(I)c(Oc2cc(I)c(O)c(I)c2)c(I)c1)C(=O)O | -61.8* | ? | ? | -13.3% | ? | .
c1ccc2c(CNC3CC3)cccc2c1 | . | . | 1.1% | . | . | .
O=C(CSc1nnc(-c2cccnc2)n1C1CC1)c1cc2cc(Cl)ccc2o1 | . | . | 25.1µM* | . | . | .
Cc1cc(C)c(NC(=S)NCCCSC2CCCCC2)c(C)c1 | -9.5 | -24.5% | 25.1µM* | 58.2% | -12.8% | -6.4%
Cc1cc(C(=O)NNC(=S)Nc2ccccc2)cs1 | . | . | -5.5% | . | . | .
Fc1ccc(CCNC(=S)Nc2ccc(Oc3ccccc3)cc2)cc1 | . | . | 22.4µM* | . | . | .
CCN(CC)S(=O)(=O)c1cc(NC(=O)Cn2ncc(Cl)c(Cl)c2=O)ccc1C | -82.9* | 70.8µM* | 11.2% | 25.1µM* | 35.5µM* | 28.2µM*
CCC(c1cccs1)N1C(=O)[C@H]2CN(S(=O)(=O)c3cccc(Cl)c3)C[C@H]2C1=O (some centres undefined) | . | . | 31.6µM* | . | . | .
Cc1cc(O)c(C(C)C)cc1N=Cc1ccc([N+](=O)[O-])cc1 | 3.0 | -3.5% | ? | 10µM* | -19.6% | .
CC(=O)Nc1nc(-c2ccc([N+](=O)[O-])cc2)cs1 | 0.5 | 0.3% | 0.7% | 19.6% | -18.8% | 7.7%
CCOc1ccc(CCNC(=O)c2cc3cc4cc(OC)ccc4nc3s2)cc1OCC | . | -28.8% | -20.6% | -3.6% | -11.3% | 14.1µM*
SMILES | PI5P4K alpha inh | POLK inh | 12-LOX inh | Pol iota inh | POLH inh | Pol beta inh
CC(C)CN(CC(C)C)C1=N/C(=C\c2ccco2)C(=O)N1c1ccccc1 | -1.7 | -38.7% | ? | ? | -11.4% | 28.2µM*
COC(=O)c1ccc(CS(=O)(=O)c2ccc(F)cc2)o1 | -26.4 | ? | 0.0% | -75.9% | 22.4µM* | 35.5µM*
CCCCCn1c(C)c2c(OCC)cccc(=O)c2c1C | -6.5 | -18.2% | ? | ? | -26.0% | 0.7%
Cc1ccc(-n2nc3c(N4CCC(C(=O)NCc5ccc(C)o5)CC4)nnc(C)c3c2C)cc1 | -8.0 | 6.9% | 2.5% | ? | -17.2% | 0.398µM*
O=C(/C=C/c1cc2ccccc2nc1N1CCOCC1)c1cccc(O)c1 | . | . | 15.8µM* | . | . | .
O=C1c2ccccc2NC(c2ccc(-c3cccc([N+](=O)[O-])c3)o2)N1O (centres undefined) | -12.6 | -4.5% | ? | 25.8% | -12.8% | -9.3%
CCN(CC)CCOC(=O)c1ccc(N/C=C(/C#N)c2nc(-c3cc4ccccc4oc3=O)cs2)cc1 | ? | -28.3% | 21.7% | ? | -36.8% | -12.5%
CCC1CCc2c(sc(NC(=O)C(c3ccccc3)c3ccccc3)c2C#N)C1 (centres undefined) | . | . | -2.5% | . | . | .
Cc1ccc(Nc2nc(-c3ccccc3)c(C(=O)Nc3cccnc3)s2)cc1 | . | . | 55.6% | . | . | .
O=C(O)c1cc(N/N=C/c2ccncc2)ccc1Cl | -24.8 | -13.8% | -26.4% | 12.8% | 3.8% | 5.0%
Cc1nc2nc(NCc3c(Cl)cccc3Cl)[nH]n2c(=O)c1C | . | . | 0.5% | . | . | .
COC(=O)c1cccc(-n2sc3ccccc3c2=O)c1 | -96.5* | -4.5% | 1.26µM* | ? | -0.5% | .
S=c1[nH]nc(-c2ccccn2)n1/N=C/c1ccc(-c2ccccc2Br)o1 | -25.4 | 4.9% | ? | 79.4µM* | -6.4% | 50.1µM*
S=c1nc[nH]c2c1sc1nc(-c3ccccc3)c3c(c12)CCCC3 | -11.0 | -9.7% | 44.7µM* | -18.5% | ? | 0.3%
CCOC(=O)c1ccccc1NC(=O)c1cccc([N+](=O)[O-])c1 | -28.1 | 4.1% | 16.8% | -3.5% | -12.6% | 31.0%
CC(=O)Nc1ccc2oc(-c3ccccc3C)nc2c1 | . | . | 0.3% | . | . | .
COc1ccc(Br)cc1/C=C/C(=O)c1ccc(NC(C)=O)cc1 | -2.4 | -18.5% | 3.1% | 100µM* | ? | 20.0%
O=C(N/N=C/c1ccccc1C(=O)O)c1cc(-c2ccc3c4c(cccc24)CC3)n[nH]1 | -10.9 | -3.9% | -11.3% | 56.2% | ? | 56.2µM*
O=[N+]([O-])c1cccc(N=Nc2ccc(O)cc2O)c1 | -26.3 | ? | 20µM* | ? | -11.5% | .
CCN(C(=O)CSc1n[nH]c(-c2ccc(OC)cc2)n1)c1c(N)n(Cc2ccccc2)c(=O)[nH]c1=O | 4.2 | -26.1% | ? | -3.7% | -15.2% | .
Cc1ccc(OCc2nc(-c3ccc(C(=O)NCCc4ccc(S(N)(=O)=O)cc4)cc3)oc2C)cc1 | . | 2.9% | 4.9% | 79.4µM* | 4.8% | 29.9%
COc1ccc(S(=O)(=O)NC(C)C(=O)NCc2ccncc2)cc1OC (centres undefined) | 4.3 | 0.9% | 94.4% | 89.1µM* | -16.2% | 0.4%
